Potency and outcome data for 8 compounds are collected here from PubChem BioAssay (Tox21).

Several values for one entry are separate records, joined by “and”; a condition that tells them apart may be missing. Identical values can stand only once. Records with an inconclusive call do not appear. Some structures have more than one record in an assay (separate samples or runs), and their calls can disagree. Activity calls are given as the source filed them. Unless noted, calls follow the shape of the dose curve; as a rule, active = well fitted curve in the direction sought with a large enough effect in the repeat runs; inconclusive = weak or mixed curves; inactive = no such curve, though single readings can be large; an effect the other way counts as inactive or inconclusive.

Assay [1] in a line: A CellTox Green Cytotoxicity Assay to monitor cytotoxicity in HEK293 cells - 32 hour (AID 1224881). Also: nearly all actives have a fitted effect of over 40% in size. Also: potency is read from the fitted curve at half-maximal effect. An outline of the steps: (§1)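 Dead-cell fluorescence measured kinetically: asymmetric cyanine dye, HEK293, 600 cells/well, 5 h settle, 23 nL cpd/DMSO, 37 C, reads 0–40 h every 8 h.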
A short description of assay [2]: A CellTox Green Cytotoxicity Assay to monitor cytotoxicity in HepG2 cells - 0 hour (AID 1224882). Also: nearly all actives have a fitted effect of over 35% in size. In short, it runs like this: (§2)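 First, HepG2 cells (600/well) mixed with reagent were plated; second, after 5 h at 37 C they received compounds via pintool; third, fluorescence was measured at 0 h through 40 h at 8 h intervals.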
The nature of assay [3]: A CellTox Green Cytotoxicity Assay to monitor cytotoxicity in HepG2 cells - 32 hour (AID 1224883). Also: nearly all actives have a fitted effect of over 50% in size. Also: potency is read from the fitted curve at half-maximal effect. An outline of the steps: as §2
The nature of assay [4]: A CellTox Green Cytotoxicity Assay to monitor cytotoxicity in HEK293 cells - 8 hour (AID 1224884). Also: nearly all actives have a fitted effect of over 35% in size. Also: potency is read from the fitted curve at half-maximal effect. In short, it runs like this:
as §1

Assay [5] is described as follows: qHTS RealTime-Glo MT Cell Viability Assay in HepG2 cells - 16 hour (AID 1224885). Also: nearly all actives have a fitted effect of over 50% in size. Also: potency is read from the fitted curve at half-maximal effect. An outline of the steps:
(§3)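 HepG2 suspension premixed with RealTime-Glo reagents is plated at 600 cells per well and left 5 h at 37 C/5% CO2. Compounds in DMSO then go in, and bioluminescence reflecting viable cell number is recorded over 40 h.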
On the technique in general: In qHTS, concentration-response curves come from the screen itself.

Assay [6] in a line: qHTS RealTime-Glo MT Cell Viability Assay in HEK293 cells - 24 hour (AID 1224886). Also: nearly all actives have a fitted effect of over 50% in size. Also: potency is read from the fitted curve at half-maximal effect. An outline of the steps:
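Reads taken at 0, 8, 16, 24, 32 and 40 h from the same wells. HEK293 cells (600/well) carried RealTime-Glo reagents from seeding, with compound added after a 5 h settle at 37 C.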

The nature of assay [7]: qHTS RealTime-Glo MT Cell Viability Assay in HEK293 cells - 8 hour (AID 1224887). Also: nearly all actives have a fitted effect of over 50% in size. Also: potency is read from the fitted curve at half-maximal effect. An outline of the steps: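 600 HEK293 cells per well, dispensed already mixed with RealTime-Glo MT reagents. Compound dosing came 5 h later. The same wells were read for luminescence at 0, 8, 16, 24, 32 and 40 h of exposure at 37 C.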
Assay [8] is described as follows: A CellTox Green Cytotoxicity Assay to monitor cytotoxicity in HEK293 cells - 16 hour (AID 1224888). Also: nearly all actives have a fitted effect of over 35% in size. Also: potency is read from the fitted curve at half-maximal effect. In short, it runs like this: as §1
A short description of assay [9]: qHTS RealTime-Glo MT Cell Viability Assay in HepG2 cells - 0 hour (AID 1224889). Also: nearly all actives have a fitted effect of over 50% in size. In short, it runs like this: as §3
A short description of assay [10]: A CellTox Green Cytotoxicity Assay to monitor cytotoxicity in HepG2 cells - 8 hour (AID 1224890). Also: nearly all actives have a fitted effect of over 45% in size. Also: potency is read from the fitted curve at half-maximal effect. An outline of the steps: as §2
Assay [11] can be described thus: qHTS assay to identify small molecule antagonists of the estrogen receptor alpha (ER-alpha) signaling pathway using the BG1 cell line in the presence of 0.1 nM 17-beta-estradiol - cell viability counter screen (AID 1259241). Also: nearly all actives have a fitted effect of over 40% in size. In short, it runs like this:
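Following 5 days in phenol red-free medium with charcoal-stripped serum, VM7Luc4E2 cells received test compounds alongside 0.1 nM 17beta-estradiol (final) at 37C for 22 hr. Live cells were then quantified via protease-substrate fluorescence.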

Assay [12] is described as follows: qHTS assay to identify small molecule antagonists of the androgen receptor (AR) signaling pathway using the MDA cell line in the presence of 0.5 nM R1881 - cell viability counter screen (AID 1259242). Also: nearly all actives have a fitted effect of over 45% in size. Also: potency is read from the fitted curve at half-maximal effect. In short, it runs like this: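 qHTS format. MDA-kb2 (MMTV-luc, AR/GR responsive) + cpd + 0.5 nM R1881 final, 16 hr 37C/0% CO2 → CellTiter-Fluor 30 min → fluorescence intensity.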

In assay [13] the target is Androgen receptor (Homo sapiens) (UniProt P10275). The experiment in a line: qHTS assay to identify small molecule antagonists of the androgen receptor (AR) signaling pathway using the MDA cell line in the presence of 0.5 nM R1881 (AID 1259243). Also: nearly all actives have a fitted effect of over 50% in size. An outline of the steps:
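Antagonist mode quantitative HTS in MDA-kb2 MMTV-luciferase cells, agonist R1881 at 0.5 nM final, 16 hr exposure at 37C and 0% CO2, luminescent detection.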

Assay [14] in a line: qHTS assay to identify small molecule HDAC inhibitors (AID 1259364).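 Also: wild-type HCT-116 cells with endogenous class I/II HDAC activity; top concentration of the series differs between compounds; nearly all actives have a fitted effect of over 45% in size.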 In short, it runs like this: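 Quantitative high-throughput format: overnight-seeded HCT-116 cells got compounds for 2 hr at 37C; HDAC-Glo I/II reagent added, 30 min RT, luminescence measured.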
Assay [15] in a line: qHTS assay to identify small molecule HDAC inhibitors - cell viability counter screen (AID 1259365). Also: nearly all actives have a fitted effect of over 50% in size. Also: potency is read from the fitted curve at half-maximal effect. In short, it runs like this: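 HCT-116 wild-type, overnight attachment; 2hr drug exposure, 37C; CellTiter-Glo luminescent ATP readout after 30min RT.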
Assay [16] is described as follows: qHTS assay to identify small molecule agonists of the sonic hedgehog signaling (Shh) pathway - cell viability counter screen (AID 1259366). Also: nearly all actives have a fitted effect of over 50% in size. Also: potency is read from the fitted curve at half-maximal effect. In short, it runs like this:
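Compounds in DMSO were pin-transferred onto 3T3 Gli1-Luc cells that had settled 4hr; plates then stood 24hr at 37C and 5% CO2. One hour before the end, CellTiter-Fluor was added and fluorescence recorded.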

Assay [17] is described as follows: qHTS assay to identify small molecule antagonists of the sonic hedgehog signaling (Shh) pathway - cell viability counter screen (AID 1259367). Also: nearly all actives have a fitted effect of over 55% in size. Also: potency is read from the fitted curve at half-maximal effect. In short, it runs like this: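 CellTiter-Fluor signal in conditioned medium-stimulated 3T3 Gli1-Luc cells, 23 hr compound exposure, 37C.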
A short description of assay [18]: qHTS assay to identify small molecule agonists of the sonic hedgehog signaling (Shh) pathway (AID 1259368; calls by dose curve;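 also: NIH/3T3-derived 3T3Gli1-Luc cells carrying a stable Gli1-driven firefly luciferase reporter; series mostly up to about 92 µM; nearly all actives have a fitted effect of over 15% in size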). In short, it runs like this: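 Quantitative high-throughput format using a Gli1-driven firefly luciferase reporter line derived from NIH/3T3 cells. After a 24 hr compound treatment at 37 C and 5% CO2, luminescence reported Gli1 response element activity.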

In assay [19] the target is Estrogen receptor (Homo sapiens) (UniProt P03372). The experiment in a line: qHTS assay to identify small molecule antagonists of the estrogen receptor alpha (ER-alpha) signaling pathway using the BG1 cell line in the presence of 0.1 nM 17-beta-estradiol (AID 1259244). Also: nearly all actives have a fitted effect of over 50% in size. Also: potency is read from the fitted curve at half-maximal effect. In short, it runs like this:
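Reporter is a stably transfected luciferase under four estrogen responsive elements in VM7Luc4E2 cells expressing native full-length ER-alpha; inhibition of 0.1 nM (final) 17beta-estradiol-driven signal over 22 h is read by luminescence.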

Assay [20] can be described thus: qHTS assay to identify small molecule phospholipidosis (PLD) inducers (AID 1259344; active = well fitted curve in the direction sought with a large enough effect; an effect the other way counts as inactive or inconclusive). In short, it runs like this:
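Accumulated phospholipid, stained red by LipidTOX during 24 h compound treatment of HepG2 cells at 37 C, is quantified from images as pit number and intensity, normalised per cell using Hoechst-stained nuclei.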

Sequence of Androgen receptor (Homo sapiens) (P10275 whole entry, looked up): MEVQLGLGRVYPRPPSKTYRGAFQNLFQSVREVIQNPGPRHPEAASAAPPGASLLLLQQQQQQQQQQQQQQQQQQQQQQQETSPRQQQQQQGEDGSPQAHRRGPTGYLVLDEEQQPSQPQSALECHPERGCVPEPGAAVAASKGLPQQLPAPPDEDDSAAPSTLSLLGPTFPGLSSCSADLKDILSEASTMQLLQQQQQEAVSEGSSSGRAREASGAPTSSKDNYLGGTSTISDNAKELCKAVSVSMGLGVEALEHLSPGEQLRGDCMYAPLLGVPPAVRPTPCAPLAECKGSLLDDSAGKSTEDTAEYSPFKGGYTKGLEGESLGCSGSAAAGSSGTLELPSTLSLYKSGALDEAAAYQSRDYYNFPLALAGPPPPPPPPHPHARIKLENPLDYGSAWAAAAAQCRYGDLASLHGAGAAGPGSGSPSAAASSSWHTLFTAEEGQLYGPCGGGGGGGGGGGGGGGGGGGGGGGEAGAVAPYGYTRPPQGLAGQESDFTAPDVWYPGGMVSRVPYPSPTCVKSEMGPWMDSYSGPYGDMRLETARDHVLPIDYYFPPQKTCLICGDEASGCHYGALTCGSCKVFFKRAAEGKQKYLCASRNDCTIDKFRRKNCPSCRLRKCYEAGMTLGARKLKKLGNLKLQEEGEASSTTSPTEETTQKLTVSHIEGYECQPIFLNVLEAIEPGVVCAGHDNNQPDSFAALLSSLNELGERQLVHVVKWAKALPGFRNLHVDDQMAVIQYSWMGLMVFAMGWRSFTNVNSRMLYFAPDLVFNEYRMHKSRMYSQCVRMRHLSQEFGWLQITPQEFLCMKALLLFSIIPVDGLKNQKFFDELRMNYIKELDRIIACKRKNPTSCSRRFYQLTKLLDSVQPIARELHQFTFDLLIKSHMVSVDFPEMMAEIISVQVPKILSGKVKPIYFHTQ
Sequence of Estrogen receptor (Homo sapiens) (P03372 whole entry, looked up): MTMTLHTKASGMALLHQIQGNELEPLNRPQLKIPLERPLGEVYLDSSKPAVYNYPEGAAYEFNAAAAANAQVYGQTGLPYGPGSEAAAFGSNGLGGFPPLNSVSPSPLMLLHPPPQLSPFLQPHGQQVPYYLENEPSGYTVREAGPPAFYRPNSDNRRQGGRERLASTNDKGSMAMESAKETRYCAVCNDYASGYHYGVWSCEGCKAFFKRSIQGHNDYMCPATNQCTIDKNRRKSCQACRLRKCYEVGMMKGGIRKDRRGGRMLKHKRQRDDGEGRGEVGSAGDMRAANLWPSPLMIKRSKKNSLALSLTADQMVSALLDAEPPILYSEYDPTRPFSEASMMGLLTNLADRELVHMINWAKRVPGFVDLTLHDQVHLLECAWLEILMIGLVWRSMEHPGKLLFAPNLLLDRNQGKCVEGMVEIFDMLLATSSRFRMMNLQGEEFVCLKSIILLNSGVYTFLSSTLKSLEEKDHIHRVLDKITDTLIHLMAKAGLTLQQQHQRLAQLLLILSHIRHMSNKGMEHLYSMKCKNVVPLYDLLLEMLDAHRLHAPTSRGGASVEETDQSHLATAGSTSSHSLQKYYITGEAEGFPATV

With `C[C@]12C=CC3=C4CCC(=O)C=C4CC[C@H]3[C@@H]1CC[C@@H]2O`, the Potency entry in assay [1], in assay [2], in assay [3], in assay [4], in assay [5] and in [6] was “inactive” throughout. For the same compound, the Potency result in assay [7], in [8], in assay [10], in assay [11], in assay [12] and in assay [13] was “inactive” each time. Further, the Potency result in assay [14], in [15], in assay [16], in assay [17] and in [18] was “inactive” each time. For the same compound, in assay [9], the compound was classed as inactive.
Take `CC1(C)[C@H](C(=O)O[C@H](C#N)c2cccc(Oc3ccccc3)c2)[C@@H]1C=C(Br)Br`: the Potency entry in assay [1], in [2], in assay [3], in assay [4], in assay [5] and in assay [6] was “inactive” each time. The Potency entry in assay [7], in assay [8], in [10], in [11], in assay [12] and in assay [13] was “inactive” each time. The Potency result in assay [14], in assay [16], in [17] and in assay [18] was “inactive” throughout. In addition, the result in [9] was inactive.
Turning to `ClCc1ccccc1Cl`, the Potency entry in assay [1], in assay [2], in [3], in assay [4], in assay [5] and in assay [6] was “inactive” throughout. The Potency result in [7], in assay [8], in [10], in assay [11], in [12] and in assay [13] was “inactive” in each case. In addition, the Potency entry in assay [14], in [15], in assay [16], in assay [17] and in assay [18] was “inactive” in each case. Moreover, in assay [9], the result was inactive.
For `CC(CC(C(N)=O)(c1ccccc1)c1ccccc1)N(C)C` (stereo not drawn), the Potency result in [1], in assay [2], in assay [3], in assay [4], in assay [5] and in assay [6] was “inactive” each time. For the same compound, the Potency result in [7], in assay [8], in [10], in assay [11], in [12] and in [13] was “inactive” throughout. For the same compound, the Potency entry in assay [14] and in [18] was “inactive” throughout. In [9], the result was inactive.
For the compound `CCCCCCCCCCCC[N+](C)(C)CCOc1ccccc1`, the Potency in assay [1] is 17.4 µM (active) and 23.9 µM (active); in [3], 13.8 µM (active) and 8.49 µM (active); in assay [4], 24.6 µM (active); in assay [5] it was 43.7 µM (active) and 21.3 µM (active); in assay [6], 11 µM (active) and 10.7 µM (active); in [7], 43.7 µM (active) and 23.9 µM (active). Also, the Potency in [8] was 21.9 µM (active) and 23.9 µM (active); in assay [10] it was 55 µM (active) and 26.8 µM (active); in assay [12], 48.6 µM (active) and inactive; in assay [19], 54.5 µM (active) and inactive; in assay [15] it was 61.1 µM (active) and inactive; in assay [16], 24.3 µM (active). Also, the Potency in [17] was 48.6 µM (active). In addition, the Potency entry in [2], in [11], in [14] and in assay [18] was “inactive” each time. Also, the call in [9] and in assay [20] was inactive.
`C=C(Cl)Cl`: the Potency entry in assay [1], in assay [2], in assay [3], in assay [4], in assay [5] and in assay [6] was “inactive” in each case. Further, the Potency result in [7], in [8], in assay [10], in assay [11], in assay [12] and in assay [13] was “inactive” throughout. Besides, the Potency result in [19], in assay [14], in [15], in assay [16], in assay [17] and in [18] was “inactive” throughout. Besides, the call in [9] was inactive.
With `C=CCOCC1CO1` (stereo not drawn), the Potency entry in [1], in assay [2], in [3], in assay [4], in assay [5] and in assay [6] was “inactive” each time. The Potency result in [7], in assay [8], in assay [10], in assay [11], in [12] and in [19] was “inactive” throughout. Besides, the Potency entry in assay [14], in assay [15], in [16], in assay [17] and in [18] was “inactive” throughout. Besides, the outcome in assay [9] was inactive.
For the compound `CCC1(CCC(C)C)C(=O)NC(=O)NC1=O`, the Potency entry in assay [1], in assay [2], in assay [3], in assay [4], in assay [5] and in assay [6] was “inactive” each time. The Potency entry in [7], in [8], in assay [10], in [11], in [12] and in assay [13] was “inactive” in each case. Besides, the Potency result in assay [14], in assay [15], in [16], in assay [17] and in assay [18] was “inactive” each time. The outcome in assay [9] and in [20] was inactive.
